# Screening results from PubChem.
# KCNQ2 block: KCNQ2 (rat) channel inhibition; O88943; CHO-K1 KCNQ2, FluxOR thallium flux, 20 min; active compounds read low; B-score at 10 µM; 1.1% of 310,000 active; AID 2156;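 active = fluorescence ratio B-score at most minus 3 library SDs, with starting brightness B-score within 2 library SDs, cut at about -5.5 in these data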
# Target sequence (O88943 whole entry, looked up): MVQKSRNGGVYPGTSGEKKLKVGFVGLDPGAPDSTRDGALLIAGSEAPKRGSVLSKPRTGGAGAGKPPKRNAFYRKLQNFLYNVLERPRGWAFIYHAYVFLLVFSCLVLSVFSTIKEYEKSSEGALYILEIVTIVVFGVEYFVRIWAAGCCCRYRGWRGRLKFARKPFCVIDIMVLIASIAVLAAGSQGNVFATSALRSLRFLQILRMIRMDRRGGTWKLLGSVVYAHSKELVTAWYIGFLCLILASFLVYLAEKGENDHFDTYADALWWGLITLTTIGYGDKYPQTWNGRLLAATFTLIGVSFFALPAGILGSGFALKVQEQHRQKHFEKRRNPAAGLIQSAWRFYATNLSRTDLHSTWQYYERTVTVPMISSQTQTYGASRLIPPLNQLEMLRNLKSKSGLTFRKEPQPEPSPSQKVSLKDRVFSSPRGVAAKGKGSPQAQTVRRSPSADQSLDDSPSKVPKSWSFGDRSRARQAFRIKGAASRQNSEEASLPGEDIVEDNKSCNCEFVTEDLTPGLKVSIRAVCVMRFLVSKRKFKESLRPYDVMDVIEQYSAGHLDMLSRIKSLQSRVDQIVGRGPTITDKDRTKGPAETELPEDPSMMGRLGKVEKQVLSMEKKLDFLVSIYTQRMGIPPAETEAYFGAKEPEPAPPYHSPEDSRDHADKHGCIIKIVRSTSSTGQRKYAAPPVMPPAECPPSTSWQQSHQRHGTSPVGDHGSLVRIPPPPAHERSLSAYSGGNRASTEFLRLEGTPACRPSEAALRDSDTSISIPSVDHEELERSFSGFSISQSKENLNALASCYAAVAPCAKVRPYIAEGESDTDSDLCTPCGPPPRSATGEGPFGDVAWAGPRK
# KCNQ2 enhance: KCNQ2 (rat) channel potentiation; O88943; CHO-K1 KCNQ2, FluxOR thallium flux fluorescence; active compounds read high; B-score at 10 µM; 0.54% of 310,000 active;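 active = fluorescence ratio B-score at least 3 SD of library B-scores, with initial fluorescence B-score within 3 of them, cut at about 5.3 in these data; same plate scores as AID 2156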;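 also: B-score of peak minus minimum over baseline fluorescence ratio after K+ and Tl+ stimulus; positive B-score means potentiation of KCNQ2 with more thallium influx and brighter signal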
# KCNQ2 block conf: confirmation of rat KCNQ2 potassium channel inhibitors. shares compounds with KCNQ2 block. KCNQ2-expressing cells, thallium flux, inhibition; active compounds read low. activity change, negative = inhibition, % at 10 µM. 57% of 1,000 active. AID 493025;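 also: 0% = vehicle wells and values are ratio percent relative to vehicle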
# KCNQ1 spec: human KCNQ1 activity in KCNQ2 inhibitor specificity screen; shares compounds with KCNQ2 block; KCNQ1-expressing cells, FluxOR thallium flux fluorescence; active compounds read low; activity change, negative = inhibition, % at 10 µM; 15% of 1,000 active;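 active = activity change at least 3 SD of negative controls below their mean in both duplicate wells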;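 also: CHO cells stably transfected with KCNQ1 and depolarized by potassium stimulus; peak minus minimum fluorescence over baseline after thallium addition; 0% = vehicle negative control and -100% = blank without thallium stimulus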
# CHO parental ctr: activity in parental CHO cells lacking KCNQ2; shares compounds with KCNQ2 block; thallium flux counter-screen; active compounds read low; activity change, % at 10 µM; 14% of 1,000 active; AID 493029;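 also: 0% = vehicle negative controls with stimulus buffer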
# KCNQ2 patch conf: rat KCNQ2 inhibition confirmed by electrophysiology; shares compounds with KCNQ2 block; KCNQ2-expressing cells, automated patch clamp current; calls only at 10 µM; 49% of 550 active
# * = called active by the depositor; i = inactive; / = not tested or not shown; + = active, no number. In the library only some 1.6% were active in any assay of this set; here they are far more common. Unless noted, no rule for the calls is given here.
SMILES,KCNQ2 block,KCNQ2 enhance,KCNQ2 block conf,KCNQ1 spec,CHO parental ctr,others
COC(=O)c1ccc(COC(=O)[C@@H]2CC(O)CN2S(=O)(=O)c2ccccc2[N+](=O)[O-])cc1 (stereo partly drawn),i,/,/,/,/,
O=C1C2CCCN2C(=O)N1CCCCN1CCN(CCO)CC1 (stereo not drawn),i,0.85,/,/,/,
Cc1ccc(NC(=O)c2nc(S(=O)(=O)Cc3ccccc3)ncc2Cl)cc1,i,0.15,/,/,/,
CC(Sc1nnc(-c2ccc(OC(F)F)cc2)n1N)C(=O)NCC1CCCO1 (stereo not drawn),i,/,/,/,/,
Oc1c(Br)cc(/C=N/n2c(-c3ccccc3)n[nH]c2=S)c(Br)c1O,i,/,/,/,/,
O=C(c1ccc(Br)cc1)c1sc(N2CCOCC2)nc1-c1ccccc1,i,/,/,/,/,
Cc1ccc2c(c1)C(=O)C(=O)N2CC(=O)Nc1ccccc1NC(=O)c1ccccn1,i,1.1,/,/,/,
COc1ccc(-n2c(Cc3cccn3C)nnc2SCC(=O)Nc2ccc3c(c2)OCO3)cc1,i,1.7,/,/,/,
CC(Oc1ccc2ccc(=O)oc2c1)C(=O)NC1CC(C)(C)NC(C)(C)C1 (stereo not drawn),i,/,/,/,/,
COc1cccc(CSc2nc3sc(C)c(C)c3c(=O)n2Cc2ccco2)c1,-8.8*,-8.8,-28%*,i,i,KCNQ2 patch conf=i
CCCN(CCC)C(=O)Cc1coc2ccc3ccccc3c12,-7.3*,-7.3,i,i,i,
CCOc1ccc(C(=O)NC(Cc2ccccc2)C(=O)OC)cc1 (stereo not drawn),i,/,/,/,/,
CC1Oc2cc3oc4c(O)c5c(cc4c(=O)c3c(O)c2C1(C)C)C=CC(C)(C)O5 (stereo not drawn),i,/,/,/,/,
CCOC(=O)Cc1c(C)nc(Cc2ccc(OC(C)C)cc2)[nH]c1=O,i,0.44,/,/,/,
COc1ccccc1CNC(=O)CN(C)S(=O)(=O)c1ccc2c(c1)n(C)c(=O)c(=O)n2C,i,0.04,/,/,/,
O=C(Oc1ccc2ccccc2c1Br)N1CCCCCC1,-6.7*,-6.7,i,i,i,
CCOC(=O)Cc1cc(-c2ccc(F)cc2)nc2ccc3ccccc3c12,i,/,/,/,/,
Cc1c(C)n(C(=O)CN2CCN(c3ccccc3)CC2)c2ccccc12,-7.8*,-7.8,i,i,i,
COc1cccc(-c2nc(CS(=O)(=O)CC(=O)NCCCc3ccccc3)c(C)o2)c1,i,/,/,/,/,
CN(C)CC/C=C1\c2ccccc2Sc2cc(F)c(Cl)cc21,i,/,/,/,/,
CCOC(=O)c1c(NC(=S)Nc2ccc(F)cc2)sc2c1CCC2,-7*,-7,i,i,i,
CC1(C)Cc2nc(-c3ccccc3)nc(SCC(=O)N3CCOCC3)c2CO1,i,/,/,/,/,
COc1cccc(-c2cc(C(=O)N3CCN(c4ncccn4)CC3)c3ccccc3n2)c1,i,/,/,/,/,
COc1ccc(CNC(=O)COc2ccc(Br)c(C)c2)cc1,i,/,/,/,/,
CCC(=O)N1CCc2cc(Br)cc(S(=O)(=O)N3CCCCC3CC)c21 (stereo not drawn),i,0.96,/,/,/,
SMILES,KCNQ2 block,KCNQ2 enhance,KCNQ2 block conf,KCNQ1 spec,CHO parental ctr,others
Cc1occc1-c1nnc(SCC(=O)c2ccc(F)cc2)n1Cc1ccco1,i,/,/,/,/,
COc1ccc(-c2cc(C(=O)N3CCCCCC3)c3cc(C)ccc3n2)cc1,-8.5*,-8.5,-30%*,i,i,KCNQ2 patch conf=+
COC(=O)[C@H](C)NC(=O)NC1CCCc2ccccc21 (stereo partly drawn),-6.5*,-6.5,/,/,/,
COc1ccccc1NC(=O)C(CC(C)C)NC(=O)C1CCCCC1 (stereo not drawn),i,/,/,/,/,
O=c1c2ccccc2nc(SCc2nc3ccccc3s2)n1Cc1ccco1,i,/,/,/,/,
Cc1ccc(S(=O)(=O)N2CCCCC2CCNC(=O)C(=O)Nc2ccccc2F)cc1 (stereo not drawn),i,0.29,/,/,/,
Cc1ccc(S(=O)(=O)NCC(=O)N(CC(=O)NCc2ccco2)Cc2ccc(F)cc2)cc1,i,/,/,/,/,
Cc1ccccc1OCc1nc2ccccc2c(=O)n1/N=C/c1ccco1,-8.9*,-8.9,-33%*,i,i,KCNQ2 patch conf=+
CCCCN(C(=O)c1c(CC)noc1C)c1c(N)n(CCCC)c(=O)[nH]c1=O,i,/,/,/,/,
COc1cc(/C=N/N=C(N)N)ccc1OCc1ccccc1Cl,-10*,-10,-26%*,i,i,KCNQ2 patch conf=i
O=C(NCC(=O)N1CCN(C(=O)c2ccco2)CC1)c1ccc(Br)cc1,i,1,/,/,/,
CCOc1cc(CNCCc2ccc(S(N)(=O)=O)cc2)cc(Cl)c1OCc1ccccc1,-9.4*,-9.4,-30%*,i,i,KCNQ2 patch conf=i
Cc1ccc(-n2nnnc2SCC(=O)c2cc(C)n(-c3cc(C)on3)c2C)c(C)c1,-7.5*,-7.5,i,i,i,
COc1cc(C(=O)Nc2cc(-c3ccccc3)[nH]n2)cc(OC)c1OC,-6.6*,-6.6,-25%*,i,i,KCNQ2 patch conf=i
COc1ccccc1-n1c(CNc2c(C)cccc2C)nnc1SCC(=O)N1CCOCC1,i,0.86,/,/,/,
CCOC(=O)c1cnc2c(c(C)nn2C)c1Oc1cc(Cl)cc(Cl)c1,i,/,/,/,/,
COc1ccc(-c2csc3ncnc(N4CCN(c5cccc(OC)c5)CC4)c23)cc1,i,/,/,/,/,
COc1cccc(-n2c(CN3CCN(c4ccc(C)cc4)C(C)C3)nc3ccc([N+](=O)[O-])cc3c2=O)c1 (stereo not drawn),i,/,/,/,/,
C=CCn1c(=O)c(C(=O)NC(C)c2ccccc2)c(O)c2ccccc21 (stereo not drawn),-8.2*,-8.2,-30%*,i,i,KCNQ2 patch conf=i
COc1ccccc1NC(=O)C1=C(C)NC(SCC(=O)c2ccccc2)=C(C#N)C1c1ccco1 (stereo not drawn),-12*,-12,i,i,i,
N#Cc1nc(COc2ccc(Cl)cc2)oc1N1CCN(Cc2ccccc2)CC1,-6.9*,-6.9,-24%*,i,i,KCNQ2 patch conf=i
COc1cccc(-n2c(SCC(=O)Nc3nc4ccccc4s3)nc3ccccc3c2=O)c1,-7*,-7,i,i,i,
O=C(COc1ccc(F)cc1)N(c1ccccn1)C1CCCCC1,-6.8*,-6.8,-28%*,i,i,KCNQ2 patch conf=+
O=C(NCC(c1ccco1)N1CCc2ccccc2C1)C(=O)Nc1ccc(F)cc1F (stereo not drawn),-6.7*,-6.7,-26%*,i,i,KCNQ2 patch conf=i
CCc1nn(CC(=O)N2CCN(c3ccc(F)cc3)CC2)c(=O)c2cc3occc3n12,i,/,/,/,/,
O=C(CCSCCC(=O)NCc1cccs1)NCc1cccs1,i,0.86,/,/,/,
CCOc1ccc2[nH]c(SCC(=O)OC)c([N+](=O)[O-])c2c1,i,/,/,/,/,
Cc1c(CCOC(=O)CC23CC4CC(CC(C4)C2)C3)sc[n+]1CC(=O)c1ccccc1,-8.5*,-8.5,-20%*,i,i,KCNQ2 patch conf=+
C#CCNC(=O)C1=C[C@@H](C(C)(C)C)C[C@@H](OCc2ccc(CO)cc2)O1,i,/,/,/,/,
O=C(CN1C(=O)C(c2ccccc2)Oc2cccnc21)NCc1ccccc1F (stereo not drawn),-6.8*,-6.8,-22%*,i,i,KCNQ2 patch conf=+
